# From PubChem
# tim23-1 inh: growth inhibitors of tim23-1 mutant yeast, primary screen, luminescence, uHTS; S. cerevisiae tim23-1 growth, BacTiter-Glo luminescence, 24 h; inhibition, % at 20 µM; actives 1.3% (n = 330,000); AID 463212, 2010;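 active = growth inhibition of the mutant yeast at or above 50%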;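 note: temperature-sensitive mutant grown at 25 °C; plate controls were DMSO-treated mutant yeast for no effect and medium wells lacking yeast for full effect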
# tim10-1 inh: growth inhibitors of tim10-1 mutant yeast, primary screen, luminescence, uHTS. S. cerevisiae tim10-1 ts strain growth, BacTiter-Glo, 24 h. actives 2.2% (n = 330,000). inhibition, % at 20 µM. AID 463190, 2010;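 active = inhibition of at least 40%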;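 note: mutant grown at 25 °C; 0% = DMSO wells with yeast and 100% = wells holding no yeast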
# TIM10 inh: growth inhibitors of isogenic TIM10 control yeast, primary screen, counter-screen for tim10-1 yeast inhibitor project, luminescence, uHTS; S. cerevisiae TIM10 strain growth, BacTiter-Glo luminescence, 24 h; inhibition, % at 10 µM; actives 1.4% (n = 330,000);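 active = inhibition of 40% or more at the single tested concentration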;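 note: wild-type TIM10 isogenic control strain grown at permissive 25 °C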
# NALP3 yeast inh: NALP3 inflammasome inhibitors in reconstituted yeast, primary screen, luminescence, uHTS; AID 2825, 2010; Yeast reconstituted NLRP3/ASC/caspase-1, beta-gal luminescence, 24 h; inhibition, % at 10 µM; actives 0.39% (n = 330,000);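 active = inhibition of 50% or more; inactive = inhibition below 50%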;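 note: plate controls were induced DMSO wells for no effect and uninduced yeast grown without galactose for full effect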
# NALP1 inh: NALP1 inflammasome inhibitors in reconstituted yeast, colorimetric, S. cerevisiae, triplicate retest | S. cerevisiae NALP1/ASC/caspase-1 growth, X-gal OD620, 72 h | inhibition, % at 10 µM | actives 0.61% (n = 280,000); in the data active = inhibition mostly above about 24%, no sharp cut-off; inactive = mostly below about 32%
# NALP3 confirm: NALP3 inhibitors retested in yeast, confirmation, luminescence, single concentration; shares compounds with NALP3 yeast inh; yeast expressing human NALP3; inhibition, % at 10 µM; actives 81% (n = 1,300); AID 435006, 2010; in the data active = inhibition above about 48%
# Casp1 ASC ctr: CASP1-PYCARD signaling inhibition in yeast, confirmatory test, counterassay for NLRP3 inhibitor program, one-dose. shares compounds with NALP3 yeast inh. inhibition, % at 10 µM. yeast expressing Caspase-1-ASC, luminescence counter screen. actives 66% (n = 1,000)
# NALP3 yeast rt: NALP3 inhibitors in yeast, repeat test, confirmation, luminescence, single concentration, retest; shares compounds with NALP3 yeast inh; yeast expressing human NALP3, luminescence read-out; inhibition, % at 10 µM; actives 53% (n = 1,000); AID 488794, 2010
# tim10-1 conf: growth inhibitors of tim10-1 mutant yeast, confirmation, single concentration, luminescence, S. cerevisiae; shares compounds with tim10-1 inh; S. cerevisiae tim10-1 ts strain growth, BacTiter-Glo, 24 h; inhibition, % at 20 µM; actives 56% (n = 7,400);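 active = inhibition of yeast growth at or above a set limit in either of two repeat tests at 20 µM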;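 note: tim10-1 mutant grown at permissive 25 °C to find synthetic lethal compounds; 0% = DMSO yeast wells and 100% = medium wells without yeast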
# TIM10 conf: growth inhibitors of wild-type TIM10 yeast, confirmation, counter-screen for tim10-1 synthetic lethality project, single concentration, luminescence, S. cerevisiae; shares compounds with TIM10 inh; actives 63% (n = 4,600); inhibition, % at 10 µM; S. cerevisiae tim10 strain growth, BacTiter-Glo luminescence, 24 h;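 active = inhibition of yeast growth at or above a set limit in either of two replicates at 10 µM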;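 note: this counterscreen used the strain with wild-type TIM10; 0% = yeast with DMSO and 100% = medium wells lacking yeast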
# tim23-1 conf: tim23-1 mutant yeast growth inhibitors, confirmation, luminescence, single concentration. actives 83% (n = 4,400). inhibition, % at 20 µM. S. cerevisiae tim23-1 growth, BacTiter-Glo luminescence, 24 h. AID 463218, 2010. shares compounds with tim23-1 inh;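 active = inhibition above about 39% in either of two replicate wells at 20 µM, limit read from the data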;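 note: temperature-sensitive tim23-1 mutant grown at 25 °C; 0% = DMSO wells with yeast and 100% = medium wells without yeast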
# The depositor's hits bear a star; · = not tested or not shown. This is a sample that favours compounds with a hit; in the whole collection about 4% have one here. Cut-off read from the data, not from the text of the source, unless noted: active = inhibition above about 50%; inactive = the rest.
SMILES,tim23-1 inh,tim10-1 inh,TIM10 inh,NALP3 yeast inh,NALP1 inh,NALP3 confirm,Casp1 ASC ctr,NALP3 yeast rt,TIM10 conf,others
Cc1ccc(CN2CCSCC2)cc1,-0.7,-26.1,-5.0,11.4,21.1,·,·,·,·,
CN(C)CCCN(C(=O)c1ccc(S(=O)(=O)N2CCc3ccccc32)cc1)c1nc2ccc(F)cc2s1,21.8,40.0,14.6,2.5,24.0,·,·,·,·,tim10-1 conf=26.0
CCOC(=O)[C@@H]1[C@H]2COc3ccccc3[C@@H]2N2C(=O)N(c3cccc(C)c3)C(=O)[C@]12C,25.2,13.0,12.6,4.1,7.4,·,·,·,·,
CC(C)CCNC(=S)Nc1ccc([N+](=O)[O-])cc1,59.8*,73.5*,51.6*,63.4*,91.6*,-6.6,·,·,-40.5,tim10-1 conf=67.5*;tim23-1 conf=55.7*
O=C(Nc1ccc(NC(=O)c2cccs2)c(Cl)c1)c1cccs1,50.5*,8.4,28.1,60.9*,1.0,83.7*,64.1*,59.9*,·,tim23-1 conf=64.7*
C=CCOc1ccc(/C=C2\SC(=S)N(N3CCOCC3)C2=O)cc1,20.2,17.3,22.4,27.5,-2.6,·,·,·,·,
CCN1C(=O)c2ccc(C(=O)Nc3nccs3)cc2C1=O,6.6,-11.1,16.3,9.3,18.1,·,·,·,·,
N/C(Cc1ccc(Cl)cc1)=N\OC(=O)c1cccc2ccccc12,35.7,10.3,75.5*,57.2*,-5.6,45.1*,54.7*,51.2*,76.3*,
Cc1[nH]c2ccccc2c1C(=O)/C=C/c1ccccc1,63.9*,26.7,14.2,63.3*,-2.8,52.4*,79.8*,75.0*,·,tim23-1 conf=55.6*
c1ccc(Nc2nc(-c3ccccc3)nc3ccccc23)cc1,65.0*,47.0*,26.6,29.6,10.4,·,·,·,·,tim10-1 conf=26.5;tim23-1 conf=49.2*
CCc1ccc(C(C(=O)NC2CCCCC2)N(C(=O)c2csnn2)C2CC2)cc1 (centres undefined),13.5,0.4,-6.7,8.7,10.2,·,·,·,·,
CC(C)(C)C(=O)N1CCN(c2ccc(NC(=O)c3ccc([N+](=O)[O-])o3)cc2)CC1,40.2,31.8,22.1,3.0,3.0,·,·,·,·,
CCOC(=O)Cc1csc(NC(=O)/C=C/c2ccc(Cl)cc2)n1,-14.5,-18.2,-17.4,6.0,·,·,·,·,·,
O=C(Nc1ccc(Cl)cc1)c1cccs1,61.1*,-4.8,36.8,59.7*,·,77.0*,54.8*,65.4*,·,tim23-1 conf=58.6*
[O-][n+]1cccc2ncc3cscc3c21,2.9,12.8,4.4,-27.0,4.3,·,·,·,·,
COc1ccc(C2=COc3ccccc3C(=O)N2)cc1,13.7,10.7,8.4,32.3,-8.2,·,·,·,·,
CC1CCCN(S(=O)(=O)c2ccc(S(=O)(=O)N3CCC4(CC3)OCCO4)cc2)C1 (centres undefined),-9.6,9.4,-6.0,19.1,18.4,·,·,·,·,
On1onc2c3cc(-c4ccccc4)nc3ccc21,23.7,36.0,61.1*,50.6*,-0.6,71.5*,·,·,52.9*,
Cc1ccc(NCC(=O)N/N=C/c2c[nH]c3ccccc23)cc1,-6.2,16.5,38.9,-1.4,-13.0,·,·,·,·,
Cc1ccc(C(=O)/C=C/Nc2ccccn2)cc1,29.7,3.0,43.3*,53.0*,·,20.4,·,·,30.0,
CC(O)/C=C/c1ccc2ccccc2n1 (centres undefined),34.9,48.7*,13.1,50.5*,1.4,69.6*,36.8,42.8,·,tim10-1 conf=35.4*
COc1ccc(CCNc2oc(-c3ccco3)nc2C#N)cc1,64.1*,42.4*,52.0*,42.5,9.2,·,·,·,36.9*,tim10-1 conf=-5.2;tim23-1 conf=67.9*
CCN1/C(=C/C=C/C=C/c2sc3ccccc3[n+]2CC)Sc2ccccc21,89.3*,79.8*,81.2*,18.8,132.6*,·,·,·,8.2,tim10-1 conf=79.0*;tim23-1 conf=85.9*
COc1ccc(OC)c(C(C[N+](=O)[O-])c2c(C)cc3ccccn23)c1 (centres undefined),85.2*,45.0*,65.6*,64.0*,27.4,44.0,66.7*,37.2,81.6*,tim10-1 conf=61.2*;tim23-1 conf=91.3*
CCOc1ccc(S(=O)(=O)N(CC(=O)NCC2CCCO2)c2ccc(F)cc2)cc1 (centres undefined),17.2,4.8,10.9,5.7,6.0,·,·,·,·,
SMILES,tim23-1 inh,tim10-1 inh,TIM10 inh,NALP3 yeast inh,NALP1 inh,NALP3 confirm,Casp1 ASC ctr,NALP3 yeast rt,TIM10 conf,others
CCOc1ccc(CN2CCN(S(=O)(=O)c3ccc(NC(C)=O)cc3)CC2)cc1,12.9,8.3,12.0,11.0,12.8,·,·,·,·,
Cn1c(Cl)c(C(=O)Nc2ccccc2)c2ccccc21,46.2,-7.1,51.1*,60.3*,-0.1,82.2*,56.5*,51.4*,56.9*,
O=C(N/N=C/c1ccsc1)c1cc2ccccc2o1,56.3*,46.2*,54.9*,72.2*,8.6,86.8*,70.8*,75.0*,47.5*,tim10-1 conf=-4.3;tim23-1 conf=66.7*
NS(=O)(=O)c1ccc(CCNC(=O)c2coc3ccccc3c2=O)cc1,14.7,11.1,1.8,18.7,19.3,·,·,·,·,
Cc1ccc(O)c(N=Nc2nccs2)c1,72.3*,26.3,50.1*,89.8*,·,90.6*,98.7*,95.6*,68.1*,tim23-1 conf=70.8*
CC[n+]1c(/C=C/Nc2ccccc2)sc2ccccc21,-0.3,19.4,1.6,-1.3,6.7,·,·,·,·,
Cc1nnc(NC(=O)C2CC(=O)N(C(C)c3ccccc3)C2)s1 (centres undefined),11.8,5.3,-3.8,17.4,3.0,·,·,·,·,
Cc1c(Cl)cccc1NC(=O)Nc1cc(C(C)(C)C)on1,58.9*,58.6*,28.9,22.2,10.5,·,·,·,·,tim10-1 conf=26.1*;tim23-1 conf=45.0*
CC(C)Nc1nc(NNc2nc(Cl)nc(NC(C)(C)C)n2)nc(NC(C)C)n1,-4.7,-5.0,-13.7,12.2,1.4,·,·,·,·,
COc1ccc(-c2nc(CS(=O)(=O)CC(=O)Nc3ccc(Cl)cc3)c(C)o2)cc1,7.6,9.5,5.1,9.8,17.4,·,·,·,·,
CSc1ccc2c(c1)N(CCC1CCCCN1C)c1ccccc1S2 (centres undefined),17.0,23.0,52.5*,52.1*,50.1*,60.1*,51.9*,32.8,29.1,
Cc1[nH]c2ccccc2c1C(=O)/C=C\c1ccccc1Cl,47.4,30.1,42.7*,53.0*,·,-20.0,·,·,11.8,
